According to PMC13541613, “GHT-SELEX demonstrates unexpectedly high intrinsic sequence specificity and complex DNA binding of many human transcription factors”:

These sequences were tested against ZNF721 full-length (Homo sapiens, UniProt Q8TF20-2 1-923) (assay: HT-SELEX; 20 mM HEPES pH 7, 140 mM KCl, 5 mM NaCl, 1 mM K2HPO4, 2 mM MgSO4, 100 uM EGTA, ZnSO4, 0.1% Tween20; room temperature, 1 h; high values mean tight binding). Conditions: protein: ivt; tags: eGFP (N-terminal); dsDNA, one strand shown.
Sequence of ZNF721 full-length (Q8TF20 other isoform, or with tags, fused parts or gaps): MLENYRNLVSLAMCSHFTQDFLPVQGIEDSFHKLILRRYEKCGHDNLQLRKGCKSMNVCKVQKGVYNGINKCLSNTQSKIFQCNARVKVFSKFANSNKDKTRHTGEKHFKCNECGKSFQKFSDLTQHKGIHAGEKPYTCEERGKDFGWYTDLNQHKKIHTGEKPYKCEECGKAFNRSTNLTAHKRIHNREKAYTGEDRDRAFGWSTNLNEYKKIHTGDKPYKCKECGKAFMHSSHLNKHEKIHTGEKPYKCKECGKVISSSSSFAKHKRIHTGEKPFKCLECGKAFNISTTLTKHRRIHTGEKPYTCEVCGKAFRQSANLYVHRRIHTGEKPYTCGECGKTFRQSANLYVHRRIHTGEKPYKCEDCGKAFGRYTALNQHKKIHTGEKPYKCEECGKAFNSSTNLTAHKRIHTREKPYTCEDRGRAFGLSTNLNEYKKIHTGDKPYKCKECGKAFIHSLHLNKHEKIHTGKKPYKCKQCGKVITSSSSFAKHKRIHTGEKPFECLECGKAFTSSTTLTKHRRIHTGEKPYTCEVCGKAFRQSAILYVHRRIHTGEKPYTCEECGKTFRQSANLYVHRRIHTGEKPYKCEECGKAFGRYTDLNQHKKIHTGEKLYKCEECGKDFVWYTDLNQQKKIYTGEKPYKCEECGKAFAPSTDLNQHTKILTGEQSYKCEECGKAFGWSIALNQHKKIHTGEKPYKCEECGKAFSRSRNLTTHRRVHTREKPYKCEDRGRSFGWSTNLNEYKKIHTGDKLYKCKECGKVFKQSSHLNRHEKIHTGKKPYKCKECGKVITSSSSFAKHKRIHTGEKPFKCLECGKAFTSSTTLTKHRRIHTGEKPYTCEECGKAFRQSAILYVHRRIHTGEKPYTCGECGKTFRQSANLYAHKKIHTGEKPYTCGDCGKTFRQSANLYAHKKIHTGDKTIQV
In short: (§1)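 The binding signal is a relative k-mer count in selected reads, and higher values mean tighter binding. To obtain these reads, bead-bound tagged transcription factor (full-length or DNA-binding-domain fragment, produced in HEK293 lysate or cell-free extract) was mixed with a randomized 40-base DNA library for 1 h at room temperature in low-stringency HEPES/KCl buffer with Tween20. Bound DNA was recovered by washing and heat elution, PCR-amplified through successive cycles and sequenced on Illumina (~3 million 60 bp reads per sample).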
CACCGCCCAC showed a binding signal of 0.123 relative 10-mer count.
AAAGAAGCTA gave a binding signal of 0.132 relative 10-mer count.
Sequence CCGCCTCCCC has a binding signal of 0.155 relative 10-mer count.
CACCACCCCA showed a binding signal of 0.222 relative 10-mer count.
AAGGCATACC was tested, and the binding signal was 0.13 relative 10-mer count.
GCCACCCCAC gave a binding signal of 0.129 relative 10-mer count.
CCCCCGCTCC gave a binding signal of 0.103 relative 10-mer count.
With GCTTTTTTCA the binding signal was 0.21 relative 10-mer count.
With CCCCCCACCG the binding signal was 0.17 relative 10-mer count.
Sequence CACCCGCCCA has a binding signal of 0.103 relative 10-mer count.
CCCATCCCCA gave a binding signal of 0.106 relative 10-mer count.
In the case of CCGACCACCC, the binding signal is reported as 0.119 relative 10-mer count.
CCCACCCCAA gave a binding signal of 0.151 relative 10-mer count.
In the case of GTGGGGTGGA, the binding signal is reported as 0.103 relative 10-mer count.
With CCCGCCCCCA the binding signal was 0.153 relative 10-mer count.
With CGCCCCACCC the binding signal was 0.236 relative 10-mer count.
Sequence AAAGCAGGGT has a binding signal of 0.272 relative 10-mer count.
Work on CCCCCACCTC yielded a binding signal of 0.198 relative 10-mer count.
Work on CGCCCCCGCC yielded a binding signal of 0.132 relative 10-mer count.
For CTCCCCCCCA, the binding signal was 0.117 relative 10-mer count.
In the case of CCACCTACCC, the binding signal is reported as 0.112 relative 10-mer count.
In the case of CCCCCCGACC, the binding signal is reported as 0.147 relative 10-mer count.
CGCCCCCCGC gave a binding signal of 0.12 relative 10-mer count.
With CCCACCACCC the binding signal was 0.562 relative 10-mer count.
For GACCCACCCC, the binding signal was 0.124 relative 10-mer count.
Sequence GCGTACCCTA has a binding signal of 0.111 relative 10-mer count.
In the case of CCCACCCACA, the binding signal is reported as 0.171 relative 10-mer count.
Sequence CCCCCAACCA has a binding signal of 0.118 relative 10-mer count.
CCGCCGCCCC gave a binding signal of 0.169 relative 10-mer count.
AAGCAGCGTA gave a binding signal of 0.162 relative 10-mer count.
In the case of AAAAAAAACA, the binding signal is reported as 0.37 relative 10-mer count.
With AAAAAAAAAG the binding signal was 0.384 relative 10-mer count.
CCCCCCGCCC was tested, and the binding signal was 0.28 relative 10-mer count.
CAAAAAAGCA was tested, and the binding signal was 0.259 relative 10-mer count.
Work on CCCACCCGAC yielded a binding signal of 0.114 relative 10-mer count.
In the case of CGGAAAAAAG, the binding signal is reported as 0.109 relative 10-mer count.
Sequence GGTGGGTGGA has a binding signal of 0.13 relative 10-mer count.
ACCCCCCCAC was tested, and the binding signal was 0.169 relative 10-mer count.
For ATGGGGTGGG, the binding signal was 0.125 relative 10-mer count.
CCACCACACC showed a binding signal of 0.148 relative 10-mer count.

The sequences below were run against ZNF721 DBD1 (Homo sapiens, UniProt Q8TF20-2 29-461) in the same assay as above. Conditions: protein: ivt; tags: eGFP (N-terminal); dsDNA, one strand shown.
Sequence of ZNF721 DBD1 (Q8TF20 17-449): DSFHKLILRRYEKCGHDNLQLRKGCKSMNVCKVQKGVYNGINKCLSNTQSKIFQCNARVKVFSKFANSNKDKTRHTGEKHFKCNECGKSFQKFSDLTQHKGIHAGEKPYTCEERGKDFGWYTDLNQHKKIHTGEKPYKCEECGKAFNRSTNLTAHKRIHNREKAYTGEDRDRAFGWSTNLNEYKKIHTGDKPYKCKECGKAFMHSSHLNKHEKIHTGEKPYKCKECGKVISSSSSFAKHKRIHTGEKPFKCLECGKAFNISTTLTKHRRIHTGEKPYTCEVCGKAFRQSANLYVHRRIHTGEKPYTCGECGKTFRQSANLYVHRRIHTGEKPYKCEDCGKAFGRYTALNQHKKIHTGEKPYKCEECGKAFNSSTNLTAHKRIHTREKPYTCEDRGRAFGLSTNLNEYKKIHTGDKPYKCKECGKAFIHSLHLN
In short: as §1
Sequence CACCGCCCAC has a binding signal of 0.00482 relative 10-mer count.
For AAAGAAGCTA, the binding signal was 0.109 relative 10-mer count.
In the case of CCGCCTCCCC, the binding signal is reported as 0.00798 relative 10-mer count.
CACCACCCCA was tested, and the binding signal was 0.00803 relative 10-mer count.
Sequence AAGGCATACC has a binding signal of 0.00183 relative 10-mer count.
GCCACCCCAC showed a binding signal of 0.00472 relative 10-mer count.
CCCCCGCTCC showed a binding signal of 0.0033 relative 10-mer count.
With GCTTTTTTCA the binding signal was 0.076 relative 10-mer count.
CCCCCCACCG gave a binding signal of 0.00605 relative 10-mer count.
In the case of CACCCGCCCA, the binding signal is reported as 0.00358 relative 10-mer count.
In the case of CCCATCCCCA, the binding signal is reported as 0.00472 relative 10-mer count.
CCGACCACCC gave a binding signal of 0.00495 relative 10-mer count.
In the case of CCCACCCCAA, the binding signal is reported as 0.00642 relative 10-mer count.
GTGGGGTGGA was tested, and the binding signal was 0.00573 relative 10-mer count.
In the case of CCCGCCCCCA, the binding signal is reported as 0.00706 relative 10-mer count.
CGCCCCACCC gave a binding signal of 0.00844 relative 10-mer count.
AAAGCAGGGT was tested, and the binding signal was 0.00115 relative 10-mer count.
In the case of CCCCCACCTC, the binding signal is reported as 0.00945 relative 10-mer count.
CGCCCCCGCC was tested, and the binding signal was 0.00523 relative 10-mer count.
Sequence CTCCCCCCCA has a binding signal of 0.005 relative 10-mer count.
For CCACCTACCC, the binding signal was 0.00527 relative 10-mer count.
In the case of CCCCCCGACC, the binding signal is reported as 0.00482 relative 10-mer count.
CGCCCCCCGC showed a binding signal of 0.00472 relative 10-mer count.
CCCACCACCC was tested, and the binding signal was 0.0272 relative 10-mer count.
For GACCCACCCC, the binding signal was 0.00427 relative 10-mer count.
For GCGTACCCTA, the binding signal was 0.0263 relative 10-mer count.
CCCACCCACA was tested, and the binding signal was 0.00688 relative 10-mer count.
CCCCCAACCA was tested, and the binding signal was 0.00477 relative 10-mer count.
CCGCCGCCCC gave a binding signal of 0.00546 relative 10-mer count.
AAGCAGCGTA was tested, and the binding signal was 0.00124 relative 10-mer count.
For AAAAAAAACA, the binding signal was 0.00592 relative 10-mer count.
Sequence AAAAAAAAAG has a binding signal of 0.0474 relative 10-mer count.
CCCCCCGCCC gave a binding signal of 0.0116 relative 10-mer count.
In the case of CAAAAAAGCA, the binding signal is reported as 0.00725 relative 10-mer count.
For CCCACCCGAC, the binding signal was 0.00449 relative 10-mer count.
Work on CGGAAAAAAG yielded a binding signal of 0.023 relative 10-mer count.
In the case of GGTGGGTGGA, the binding signal is reported as 0.00615 relative 10-mer count.
Work on ACCCCCCCAC yielded a binding signal of 0.00697 relative 10-mer count.
Work on ATGGGGTGGG yielded a binding signal of 0.00477 relative 10-mer count.
For CCACCACACC, the binding signal was 0.00537 relative 10-mer count.
